Potency data for 52 compounds are collected here from PubChem BioAssay (NCATS).

Inconclusive results are not listed. Where a call stands in place of a potency, no number is given. Active and inactive are the calls of the source. Calls come from the whole dose curve; as a rule, active = well fitted inhibition curve with a large enough effect; inconclusive = small, poorly fitted or top-dose-only effect; inactive = no such curve, though single readings can be large or run the other way.

Test [1] addresses Retinaldehyde dehydrogenase 3 (Homo sapiens) (UniProt P47895). The experiment in a line: qHTS for Inhibitors of the Aldehyde Dehydrogenase Family (ALDH1A3) Confirmatory screens (AID 2061311). Note: potency is the fitted concentration of half-maximal effect; nearly all actives have a fitted effect of over 60% in size.
For test [2], the target named is Retinal dehydrogenase 2 (Homo sapiens) (UniProt O94788). The experiment in a line: qHTS for Inhibitors of the Aldehyde Dehydrogenase Family (ALDH1A2) Confirmation screens (AID 2061314). Note: nearly all actives have a fitted effect of over 65% in size. Note: potency is the fitted concentration of half-maximal effect.
Test [3] deals with Retinaldehyde dehydrogenase 3 (Homo sapiens) (UniProt P47895). The test is described as follows: qHTS for Inhibitors of the Aldehyde Dehydrogenase Family (ALDH1A3) Primary screen (AID 2061315).
The target in test [4] is Aldehyde dehydrogenase 1A1 (Homo sapiens) (UniProt P00352). The experiment in a line: qHTS for Inhibitors of the Aldehyde Dehydrogenase Family (ALDH1A1) Confirmatory screens (AID 2061316). Note: potency is the fitted concentration of half-maximal effect; nearly all actives have a fitted effect of over 65% in size.
In test [5] the target is Retinaldehyde dehydrogenase 3 (Homo sapiens) (UniProt P47895). The test is described as follows: qHTS for Inhibitors of the Aldehyde Dehydrogenase Family (ALDH1A3) Validation screen (AID 2061312). Note: nearly all actives have a fitted effect of over 45% in size.

Regarding `Cc1c(C(=O)OCC2CCCC2)[nH]c2c1C(=O)CC(c1ccco1)C2` (stereo unspecified), the Potency in test [1] is 15.8 µM (active); in test [2] it was 3.57 µM (active); in test [4], 1.13 µM (active). In test [3], the Potency result is “inactive”.

`Cc1cc(C)nc(NC(=S)N2CCN(c3cccc4cnccc34)CC2)c1`: the Potency in test [1] was 20.1 µM (active); in test [2] it was 8.96 µM (active); in test [4], 10.1 µM (active). In the case of `COc1ccc(C(=O)c2ccc(-c3no[n+]([O-])c3C#N)cc2)cc1`, the Potency in test [1] is 2.51 µM (active); in test [2], 12.6 µM (active); in test [4] it was 5.65 µM (active). The Potency result in test [3] is “inactive”. Regarding `Oc1cc(-c2cccnc2)cc2cccnc12`, in test [1], the Potency is 4.49 µM (active). The Potency entry in test [2] and in test [3] was “inactive” throughout.

In the case of `Cc1ccc(N[S+](=O)([O-])c2cc3c(cc2N[C@@H](C)CO)NC(=O)CC3)cc1N[C@@H](C)CO`, the Potency was 14.2 µM (active) in test [1] and 2.83 µM (active) in test [2]. `O=C1CCCC2=C1C(c1cccnc1Br)N=C(Nc1nc3ccccc3o1)N2` (stereo unspecified): the values for the Potency in test [1] and in test [4] were 20.1 µM (active) and 11.3 µM (active), respectively. The Potency result in test [3] is “inactive”. For `O=C(Nc1cccc(Cc2ccccc2)n1)c1ccc(-c2cccc([N+](=O)[O-])c2)o1`, the Potency was 6.34 µM (active) in test [1], 7.98 µM (active) in test [2] and 5.65 µM (active) in test [4]. Also, in test [3], the Potency entry is “inactive”. With `CC(=O)Nc1ccc(OCc2cccc(-c3nc4ccccc4c(=O)n3Cc3ccco3)c2)cc1`, the Potency is 15.8 µM (active) in test [1], 7.98 µM (active) in test [2] and 2.83 µM (active) in test [4]. The Potency entry in test [3] is “inactive”. For `CC(=O)NC(C)c1cc(Cl)c2ccccc2c1O` (stereo unspecified), the Potency was 3.18 µM (active) in test [1], 12.7 µM (active) in test [2] and 4 µM (active) in test [4]. Turning to `O=C(c1ccccc1O)N(Cc1ccco1)Cc1ccco1`, the Potency in test [1] was 12.7 µM (active); in test [2], 11.3 µM (active). In addition, the Potency result in test [3] is “inactive”. With `C=CC(=O)N1CCC[C@@H](n2nc(-c3cccc(C(=O)Nc4ccc(C(C)C)c(C)c4)c3)c3c(N)ncnc32)C1`, the Potency result in test [5] and in test [3] was “inactive” throughout. For `C=CC(N)CCC(=O)O` (stereo unspecified), in test [5], the Potency result is “inactive”.

For `N#Cc1ccc(N2CCN(S(=O)(=O)c3ccc4c(c3)CC(=O)N4)CC2)cc1`, in test [3], the Potency entry was “inactive”. As for `O=C(NCC(=O)N1CCOCC1)c1ccc(-c2cccc(C(F)(F)F)c2)cc1`, the Potency result in test [2] is “inactive”.

As for `Cc1nn(-c2ccc3nnc(C)n3n2)c(C)c1CCC(=O)Nc1ccc(OC(F)(F)F)cc1`, the Potency result in test [2] is “inactive”. Take `COc1cncc(Nc2cnc3ccc(-c4ccc(F)cc4)nn23)c1`: the Potency result in test [2] was “inactive”. The same measure, in the same setting: the entry for `CC(=O)c1cccc(NC(=O)c2ccc(Cl)c(S(=O)(=O)N3CCOCC3)c2)c1` is “inactive”; for `COc1ccc(-c2cc(C(=O)NCCc3ccc(OC)c(OC)c3)c3ccccc3n2)cc1` it is “inactive”; for `COc1ccc(-c2nc(C(=O)Nc3ccc(C(C)=O)cc3)nn2-c2cccc(Cl)c2)cc1` it is “inactive”. The same measure, in the same setting: the same measure for `Cc1cccc(C(=O)N2CCCC(N3CCN(c4cccc(C(F)(F)F)c4)CC3)C2)c1` (stereo unspecified): “inactive”. On the same count and under the same terms, the same measure for `COc1ccc(NC(=O)c2cc(S(=O)(=O)N3CCOCC3)ccc2OC)cc1`: “inactive”; for `COc1ccc(CN2CC(O)CN([S+](=O)([O-])c3ccc(F)cc3)CC2=O)cc1` (stereo unspecified): “inactive”; for `CCc1noc(-c2nc(Cc3cccc(F)c3)no2)n1`: “inactive”.

Regarding `COc1ccc(S(=O)(=O)NCC(c2ccco2)N2CCOCC2)cc1C` (stereo unspecified), the Potency entry in test [2] is “inactive”. Turning to `Cc1cccc(-c2nc3c(cnn3-c3ccccc3)c(=O)n2-c2ccc(Br)cc2)c1`, in test [2], the Potency entry was “inactive”. Still for that read-out and setting: the entry for `CC(Cn1cncn1)NC(=O)c1cccc(S(=O)(=O)N2CCOCC2)c1` (stereo unspecified) is “inactive”.

In the case of `CCOc1ccc(N(C)S(=O)(=O)c2cc(-c3cc(C)no3)ccc2OC)cc1`, in test [2], the Potency entry is “inactive”.

For the compound `COc1ccc(S(=O)(=O)NCc2nc3nc(C)cc(C)n3n2)cc1OC`, in test [2], the Potency result was “inactive”. As to `CNC(=O)[C@H]1C[C@H](Oc2cccnc2)CN1C(=O)Cc1ccccc1`, the Potency entry in test [2] was “inactive”. Consider `O=C(COc1ccccc1-c1nc(-c2ccccc2)no1)Nc1cccc([N+](=O)[O-])c1`, for which the Potency entry in test [2] was “inactive”. On the same count and under the same terms, the same measure for `Cn1cnc(S(=O)(=O)N2CCC(C(=O)Nc3ccc(OC(F)(F)F)cc3)CC2)c1`: “inactive”; for `CN(Cc1ccccc1C(F)(F)F)C(=O)c1ccc(Cl)nc1`: “inactive”; for `O=c1cc2nc(-c3ccccc3)nc(SCc3cccc(Br)c3)n2[nH]1`: “inactive”. In the case of `COc1ccc(S(=O)(=O)N2CCOC[C@H](Oc3ccc(C(F)(F)F)cc3)C2)cc1`, the Potency result in test [2] was “inactive”. Regarding `COc1ccc(-c2nnc(SCC(=O)Nc3cccc(C(F)(F)F)c3)nc2-c2ccc(OC)cc2)cc1`, in test [2], the Potency result was “inactive”. For the compound `COc1ccccc1C(=O)Nc1ccc(-c2cc(C(F)(F)F)nn2-c2ccccc2)cc1`, in test [2], the Potency result is “inactive”. Take `O=C(CC1N=C2c3ccccc3N=C(SCc3cccc(F)c3)N2C1=O)NCc1cccs1` (stereo unspecified): the Potency result in test [2] was “inactive”. In the case of `Cc1cccc(NC(=O)CSc2nc3ccccc3nc2N2CCOCC2)c1C`, the Potency entry in test [2] is “inactive”. Take `COc1ccc(CC(=O)N2CCC3(CC2)CN([S+](=O)([O-])c2ccccc2)CCO3)cc1`: the Potency result in test [2] was “inactive”. Same read-out and setting: the entry for `O=C(NCC(=O)N1CCOCC1)c1ccc(-c2cnc3ccccc3c2)cc1` is “inactive”; for `CCCCOc1cccc(C(=O)Nc2cc(NC(=O)c3ccco3)ccc2OC)c1` it is “inactive”. Still for that read-out and setting: the same measure for `COc1ccc(NC(=O)CCc2c(C)nc3c(c2C)c(=O)n(C)c(=O)n3C)cc1OC`: “inactive”; for `CC(=O)Nc1ccc(S(=O)(=O)N[C@@H]2C=C[C@@H](c3c(C)nn(-c4ccc(C(C)(C)C)cc4)c3C)C2)cc1`: “inactive”. Same read-out and setting: the same measure for `O=C(Nc1ccc(O)cc1)c1cccc(S(=O)(=O)N2CCOCC2)c1`: “inactive”; for `CCc1c(-c2ccccc2)nc2ccccc2c1C(=O)NC(C)c1ccccc1` (stereo unspecified): “inactive”. Consider `CNC(=O)c1cc(C2CC2)nc2onc(C3CCCN3C(=O)c3cccc(Cl)c3)c12` (stereo unspecified), for which the Potency result in test [2] is “inactive”. On to `CCOc1ccc(C(=O)N(Cc2ccc(C(C)C)cc2)Cc2ccco2)cc1`, for which the Potency result in test [2] is “inactive”.

Take `COc1ccc(-c2nc(CNS(=O)(=O)c3cccc(F)c3)cs2)cc1`: in test [2], the Potency is 5.76 µM (active). On the same count and under the same terms, the entry for `COc1ccc(S(=O)(=O)N2CCC(N(C(=O)C3CC3)C3CCOCC3)CC2)cc1` is “inactive”. As for `COc1ccccc1CCNc1ncnc2c1nnn2C`, the Potency entry in test [2] is “inactive”. On the same count and under the same terms, the entry for `N#Cc1cc2c(=O)n3ccccc3nc2n(-c2nnc(SCc3ccc(F)cc3)s2)c1=O` is “inactive”; for `COc1ccccc1C(=O)Nc1cc(-c2cccc(Br)c2)nn1-c1ccccc1` it is “inactive”.
